Reference: PubChem BioAssay (Tox21)
Records with an inconclusive call do not appear. Unmarked numbers belong to inactive results. Calls come from the whole dose curve; as a rule, active = well fitted cell-killing curve with a large enough effect in the repeat runs; inconclusive = weak or mixed curves, or effect the other way; inactive = flat fitted curve, though single readings scatter.

Assay: qHTS RealTime-Glo MT Cell Viability Assay in HEK293 cells - 0 hour (AID 1224880); note: top concentration of the series differs between compounds; nearly all actives have a fitted effect of over 45% in size
Conditions: RealTime-Glo luminescence; series mostly up to 76.8 µM; activity change, negative = cytotoxicity: at the top concentration
Source text: U.S. Tox21 Program National Center for Advancing Translational Sciences [NCATS] NIH Chemical Genomics Center [NCGC] U.S. Environmental Protection Agency [EPA] National Institutes of Environmental Health Sciences [NIEHS] National Toxicology Program [NTP] U.S. Food and Drug Administration [FDA] Tox21 Assay Overview: Measure of cell viability is critical in the cell-base assay. Analysis of cell viability is necessary for the characterization of cell responses to cytotoxic drugs and environmental stress. A RealTime-Glo MT Cell Viability Assay to monitor cell viability in real time of continues cell culture during 40 hours of compound treatment was used to screen Tox21 10K library compounds in Hek293 cells. The RealTime-Glo MT Cell Viability Assay is a nonlytic, homogeneous, bioluminescent method to measure cell viability in real time using a simple, plate-based method. The assay involves adding NanoLuc luciferase and a cell-permeant prosubstrate to cells in culture. Viable cells reduce the proprietary prosubstrate to generate a substrate for NanoLuc luciferase. This substrate diffuses from cells into the surrounding culture medium, where it is rapidly used by the NanoLuc Enzyme to produce a luminescent signal. The signal correlates with the number of viable cells, making the assay well suited for cytotoxicity studies.
Tox21 Assay Protocol Summary: The mixture of Hek293 cell suspension and reagents were dispensed at 600cells/6 ul/well in 1536-well tissue culture treated black solid bottom plates using a Multidrop dispenser. After the assay plates were incubated at a 37 C/5% CO2 incubator for 5 hours, 23 nL of compounds dissolved in DMSO, positive and negative controls was transferred to the assay plate by a pintool work station. The plates were incubated at 37 C for 40 hours. The luminescence intensity were measured at 0h, 8h, 16h, 24h, 32h and 40h time points using ViewLux plate reader during compound treatment.
% is set by controls: 0 for no effect and ±100 for the full control effect.

Compound | activity change, negative = cytotoxicity
CCCCCCCCCCCCCCCCC(=O)O | 4.93% [at 35.3 µM]
CC(=O)c1cccnc1 | -0.149%
Cc1c(-c2cccnc2)c2ccccc2n1CCCCC(=O)O | -20.2%
C=C[Si](OCC)(OCC)OCC | 16.4%
O=C(OCCN1CCOCC1)c1cccnc1Nc1cccc(C(F)(F)F)c1 | 1.71% [at 35.3 µM]
CS(C)=O | 8.18%
CCCCCC1CCC(=O)O1 (stereo not given) | 25.7%
CC(C)(C(=O)O)c1ccc(C(O)CCCN2CCC(C(O)(c3ccccc3)c3ccccc3)CC2)cc1 (stereo not given) | 2.91% [at 35.3 µM]
O=C(N[C@@H](Cc1ccccc1)[C@@H](O)C(=O)N1C[C@@H](O)[C@@H](O)C1)c1cc2cc(Cl)ccc2[nH]1 | 1.69%
CCc1ccc(C(=O)C(C)CN2CCCCC2)cc1 (stereo not given) | 10.3% [at 35.3 µM]
CCCCCCOC(=O)c1ccccc1 | -1.04%
CO[C@@H]1COCC[C@@H]1N[C@@H]1CC[C@@](C(=O)N2CCc3ncc(C(F)(F)F)cc3C2)(C(C)C)C1 | 2.81%
Oc1ccc(CCNCCCCCCNCCc2ccccc2)cc1O | -1.35% [at 35.3 µM]
Cc1cc(C)n(CO)n1 | 0.622%
Cc1c(N=C=O)cccc1N=C=O | 7.85%
CC(=O)Nc1ccccc1O | 5.23%
COc1ccc(/C=C/S(=O)(=O)NC(=O)c2ccc(C)cc2Cl)cc1 | -13%
CCCCCCCCCCCC(=O)OCC | 3.11%
O=C(NC1CCN(CCc2c[nH]c3ccccc23)CC1)c1ccccc1 | 11.9% [at 35.3 µM]
Cc1ccc2ccccc2c1[N+](=O)[O-] | 2.76%

Compound | activity change, negative = cytotoxicity
CC(C(=O)O)c1ccc2c(c1)Cc1cccnc1O2 (stereo not given) | -2.61% [at 35.3 µM]
Cc1ccc2c(Cl)cc(Cl)c(O)c2n1 | -8.54% [at 35.3 µM]
CC(C(=O)O)c1ccc(/C=C2\CCCCC2=O)cc1 (stereo not given) | 7.18% [at 35.3 µM]
Clc1cc(Cl)c2c(c1)N=C1CCCCCN1C2 | 5.65% [at 35.3 µM]
CCc1c(C)[nH]c2c1C(=O)C(CN1CCOCC1)CC2 (stereo not given) | 9.53% [at 35.3 µM]
OCC(O)c1ccccc1 (stereo not given) | 4.97%
CCc1ccc2c(c1)C(=O)c1ccccc1C2=O | 2.55%
C[C@H](CN1CCCC1)C(=O)c1ccc(C(F)(F)F)cc1 | 6.78% [at 35.3 µM]
SCCOCCOCCS | -7.53%
CC(Cc1ccccc1)(NC(=O)CN)c1ccccc1 (stereo not given) | 8.37% [at 35.3 µM]
CCCCCCCCCCCCSCCOCCO | 16.2% [at 35.3 µM]
CC(=O)S[C@H](C(=O)N[C@H]1Cc2ccccc2[C@H]2CCC[C@@H](C(=O)O)N2C1=O)C(C)C | 6.86%
CC(C)(Cc1c[nH]c2ccccc12)NCC(O)COc1ccccc1C#N (stereo not given) | 21.4% [at 35.3 µM]
CC/C=C/CCO | 3.73%
CCC(C(=O)O)c1ccc(N2Cc3ccccc3C2=O)cc1 (stereo not given) | -19.1% [at 35.3 µM]
O=C(C1CCCCC1)N1CC(=O)N2CCCc3ccccc3C2C1 (stereo not given) | -0.498% [at 35.3 µM]
CCCC1CCCC(=O)O1 (stereo not given) | -11.3%
O=C(O)c1c2ccccc2cc2ccccc12 | -11.1%
O=C(O)c1cccnc1Nc1cccc(C(F)(F)F)c1 | -18.4% [at 35.3 µM]
CCCCCCC/C=C/C=O | 5.21%
